“And” between values parts separate entries of the source, which are not always exact repeats. Equal entries are not always repeated. The source made the active and inactive calls.
Assays:
[1] = tested on: Plasmodium falciparum Sir2 (PF13_0152, Sir2A); test: Plasmodium falciparum Sir2A binding compounds – biochemical, small-molecule microarray, 635 nm fluorescence, primary screen (AID 1098); conditions: fluorescence 635 nm, higher = more signal;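 note: score merges spot fluorescence intensity with its signal-to-noise ratio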
[2] = probe aDKK1 binding to arrayed compounds – biochemical, biotinylated probe, 635/667 nm fluorescence, primary screen (AID 1099); conditions: higher = more signal; small-molecule microarray, probe aDKK1, fluorescence unless noted;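 note: score merges 667nm spot fluorescence with signal to noise across triplicate slides; reference of the scale not given here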
[3] = probe aCHRDL2 binding to arrayed compounds – biochemical, biotinylated probe, 635/667 nm fluorescence, primary screen (AID 1100); conditions: higher = more signal; small-molecule microarray, probe aCHRDL2, fluorescence unless noted
[4] = change in splice reporter luminescence, either direction, cell-based, HEK293, spliceosome inhibition project, primary screen (AID 1101); conditions: HEK293 splicing luciferase reporter, 24 h; higher = more signal, called active from +8 up or from −8 down unless noted;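 note: HEK293 cells carrying a splicing-competent luciferase reporter gene; test concentration not given here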
[5] = target: Fibroblast growth factor 10 (Homo sapiens) (UniProt O15520); test: compounds binding fibroblast growth factor 10 – biochemical, small-molecule microarray, 635 nm fluorescence, primary screen (AID 1102); conditions: FGF10 binding, fluorescence 635 nm, higher = more signal
[6] = tested on: glycogen synthase kinase-3 (GSK3A per assay name; protocol says GSK3B); test: compounds binding glycogen synthase kinase-3 – biochemical, small-molecule microarray, 635 nm fluorescence, GSK3A, primary screen (AID 1103); conditions: fluorescence 635 nm, higher = more signal; note: the record names both GSK3A and GSK3B
[7] = target: Epidermal growth factor receptor (Homo sapiens) (UniProt P00533); test: compounds binding epidermal growth factor receptor – biochemical, small-molecule microarray, 635 nm fluorescence, primary screen (AID 1104); conditions: EGFR binding, higher = more signal;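 note: score merges 667 nm emission intensity with spot signal to noise over triplicate slides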
[8] = target: Follistatin-related protein 3 (Homo sapiens) (UniProt O95633); test: compounds binding follistatin-related protein 3 – biochemical, small-molecule microarray, 635 nm fluorescence, primary screen (AID 1105); conditions: FSTL3 binding, higher = more signal;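 note: score merges emission near 667 nm and signal to noise per printed spot across three slides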
[9] = target: Dickkopf-related protein 1 (Homo sapiens) (UniProt O94907); test: small molecules binding DKK1 protein – biochemical, small-molecule microarray, 635 nm fluorescence scan, primary screen (AID 1106); conditions: higher = more signal;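 note: score merges emission near 667 nm with signal to noise over three replicate slides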
[10] = tested on: Inhibin beta A chain (activin A); test: small molecules binding activin A – biochemical, small-molecule microarray, 635 nm fluorescence scan, primary screen (AID 1107); conditions: INHBA, higher = more signal;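 note: mouse activin A protein probed at 4.33 µg/mL on printed slides; score merges bound-protein fluorescence near 667 nm with spot signal-to-noise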

Epidermal growth factor receptor (Homo sapiens), sequence (P00533 whole entry, looked up): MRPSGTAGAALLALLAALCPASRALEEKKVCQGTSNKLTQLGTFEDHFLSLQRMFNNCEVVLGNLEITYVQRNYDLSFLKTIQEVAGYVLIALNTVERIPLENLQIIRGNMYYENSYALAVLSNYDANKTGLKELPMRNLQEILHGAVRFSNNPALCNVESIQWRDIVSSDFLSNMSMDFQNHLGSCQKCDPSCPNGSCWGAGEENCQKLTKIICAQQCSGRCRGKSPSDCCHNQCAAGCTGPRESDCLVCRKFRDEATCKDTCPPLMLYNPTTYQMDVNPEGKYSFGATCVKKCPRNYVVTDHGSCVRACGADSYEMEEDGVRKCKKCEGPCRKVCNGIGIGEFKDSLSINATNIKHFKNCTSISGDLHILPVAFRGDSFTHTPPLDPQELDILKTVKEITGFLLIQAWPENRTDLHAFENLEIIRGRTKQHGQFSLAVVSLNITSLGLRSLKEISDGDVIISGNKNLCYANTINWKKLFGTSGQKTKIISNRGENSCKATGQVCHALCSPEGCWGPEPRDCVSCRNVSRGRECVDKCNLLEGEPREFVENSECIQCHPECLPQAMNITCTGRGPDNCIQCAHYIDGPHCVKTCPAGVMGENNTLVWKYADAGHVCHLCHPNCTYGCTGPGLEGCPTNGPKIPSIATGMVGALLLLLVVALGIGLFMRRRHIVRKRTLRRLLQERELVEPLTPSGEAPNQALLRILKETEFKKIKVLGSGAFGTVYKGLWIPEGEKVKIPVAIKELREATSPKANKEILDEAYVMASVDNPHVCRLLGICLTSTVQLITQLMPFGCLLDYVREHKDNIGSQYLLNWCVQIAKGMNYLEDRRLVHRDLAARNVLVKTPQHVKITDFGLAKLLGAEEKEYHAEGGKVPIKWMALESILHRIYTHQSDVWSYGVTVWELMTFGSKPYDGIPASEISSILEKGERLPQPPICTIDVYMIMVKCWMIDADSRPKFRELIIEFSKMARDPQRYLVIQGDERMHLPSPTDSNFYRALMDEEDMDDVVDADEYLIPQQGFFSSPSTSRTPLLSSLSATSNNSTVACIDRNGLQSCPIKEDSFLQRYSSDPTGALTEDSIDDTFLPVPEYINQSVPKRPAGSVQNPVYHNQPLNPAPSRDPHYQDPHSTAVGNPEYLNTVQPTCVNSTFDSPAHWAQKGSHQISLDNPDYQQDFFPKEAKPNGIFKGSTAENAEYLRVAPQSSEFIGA
Fibroblast growth factor 10 (Homo sapiens), sequence (O15520 whole entry, looked up): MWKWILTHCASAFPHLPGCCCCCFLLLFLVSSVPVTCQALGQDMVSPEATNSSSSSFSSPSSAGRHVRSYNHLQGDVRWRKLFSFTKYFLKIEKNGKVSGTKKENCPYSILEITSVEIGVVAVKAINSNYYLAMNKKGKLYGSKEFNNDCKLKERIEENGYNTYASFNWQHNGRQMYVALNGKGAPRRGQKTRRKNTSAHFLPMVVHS
Follistatin-related protein 3 (Homo sapiens), sequence (O95633 whole entry, looked up): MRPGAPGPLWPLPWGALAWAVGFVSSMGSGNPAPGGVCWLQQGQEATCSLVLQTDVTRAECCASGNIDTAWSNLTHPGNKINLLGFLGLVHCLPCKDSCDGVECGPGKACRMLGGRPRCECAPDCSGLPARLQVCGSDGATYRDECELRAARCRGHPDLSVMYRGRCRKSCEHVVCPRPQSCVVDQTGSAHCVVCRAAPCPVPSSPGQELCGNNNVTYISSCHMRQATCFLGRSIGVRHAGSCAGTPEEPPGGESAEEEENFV
Dickkopf-related protein 1 (Homo sapiens), sequence (O94907 whole entry, looked up): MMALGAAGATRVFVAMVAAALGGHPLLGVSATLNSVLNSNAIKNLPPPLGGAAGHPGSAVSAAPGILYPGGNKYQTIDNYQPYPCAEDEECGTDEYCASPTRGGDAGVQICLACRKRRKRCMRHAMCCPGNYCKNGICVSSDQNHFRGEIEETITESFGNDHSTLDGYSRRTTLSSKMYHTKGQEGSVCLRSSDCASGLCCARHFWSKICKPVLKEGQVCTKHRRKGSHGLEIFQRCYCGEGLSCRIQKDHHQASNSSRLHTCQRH

Compound	composite z-score [1]	composite z-score [2]	composite z-score [3]	z-score [4]	composite z-score [5]	composite z-score [6]	composite z-score [7]	composite z-score [8]	composite z-score [9]	composite z-score [10]
C[C@H]1O[C@H]2C3=C(C(=O)[C@@H]4O[C@@H]4[C@@H]3O)[C@@H]1[C@@H]1[C@@H](C)OC=C3[C@@H](O)[C@H]4O[C@H]4C(=O)[C@]312	-0.373	-0.416	-0.399	-1.89 (inactive)	-0.131	-0.572	-0.132	-0.727	0.133	0.38
C[C@@H]1Cc2c(cnc3c2CN(C)CC3)CO1	0.0529	-0.228	-0.368	-0.377 (inactive)	0.32	-0.117	1.15	0.336	0.662	1.09
CCCc1cc2c(n1Cc1ccco1)C(C)C1CN(C(=O)c3ccccc3)C(C)(C(=O)OC)C21 (stereo not given)	1.16	1.6	1.52	1.76 (inactive)	0.505	1.02	0.437	0.715	0.512	1.57
CCCC=C(CCC)[C@@H](NP(=O)(c1ccccc1)c1ccccc1)c1ccccc1	0.381	-0.17	0.0101	-1.55 (inactive)	0.657	0.79	0.187	0.344	-0.151	0.411
COC(=O)NCC=Cc1nc(CCC=CC(=O)O[C@H]2CC3CC(=O)O[C@@H](C=CCC(C)C)C[C@@H]4CC[C@H](C)[C@@H](C[C@@H](OC)C[C@H](C2)O3)O4)co1	-0.466	-0.445	-0.42	0.659 (inactive)	-0.512	-1.21	-0.633	-0.65	-0.447	0.846
C=C(CC1(C(C)NP(=O)(c2ccccc2)c2ccccc2)CC1)c1ccccc1 (stereo not given)	0.742	0.364	0.803	-4.59 (inactive)	0.623	0.0363	-0.636	-0.0868	-0.237	0.853
c1ccc(-c2cc3c(nc2-c2ccccc2)CCNC3)cc1	0.035	-0.193	-0.165	-0.326 (inactive)	-0.757	-0.598	-0.0212	-0.419	-0.419	1.09
COC(=O)[C@H]1[C@H](c2ccccc2)C(=O)[C@]2(O)c3ccccc3O[C@@]12c1ccccc1	0.219	-0.291	-0.463	-1.58 (inactive)	0.37	0.423	0.437	0.419	0.314	-0.228
CN1CCC(c2ccc(CO)cc2)=CC1C1CC1 (stereo not given)	0.262	-0.368	-0.49	0.596 (inactive)	0.179	-0.107	0.388	-0.196	0.429	0.939
CCOC(=O)[C@H]1CC=C2C(=O)Oc3ccccc3[C@@H]21	-0.283	-0.295	0.521	-0.0119 (inactive)	-0.375	-0.45	-0.695	-0.77	-1.06	0.0965
C=C(CC1(CNP(=O)(c2ccccc2)c2ccccc2)CC1)c1ccccc1	1.34	0.19	0.752	-0.937 (inactive)	0.213	-0.383	0.187	-0.77	-0.542	1.16
OCc1ccc(C2=CC(C3CC3)N(Cc3sc4ccccc4c3Cl)CC2)cc1 (stereo not given)	1	0.0931	0.274	-0.747 (inactive)	0.458	0.979	0.417	0.48	0.8	1.04
CCc1cc2c(nc1CC)CCN(CCC(C)=NOC)C2	0.0885	-0.112	0.662	0.0386 (inactive)	0.179	0.344	0.961	0.763	0.755	1.66
C[C@@H]1OC=C2[C@@H](O)[C@H]3O[C@H]3C(=O)[C@]23[C@H]1[C@H]1C2=C([C@@H](O)[C@H]4O[C@H]4C2=O)[C@@H]3O[C@@H]1C	-0.636	-0.0177	-0.572	0.802 (inactive)	0.0109	-0.349	0.367	0.22	0.568	0.503
COC(=O)[C@H]1[C@@H](O)[C@@]2(O)c3c(OC)cc(OC)cc3O[C@@]2(c2ccc(OC)cc2)[C@@H]1c1ccccc1	0.373	-0.193	-0.482	-1.89 (inactive)	0.384	0.586	0.628	0.554	0.962	0.0587
COC(=O)[C@@]1(Cc2ccccc2)[C@H]2c3cc(C(=O)N(C)C)[nH]c3C[C@H]2CN1C(=O)c1ccccc1	0.45	0.425	0.709	0.454 (inactive)	-0.36	-1.15	-0.649	-1.32	-1.06	1.02

Compound	composite z-score [1]	composite z-score [2]	composite z-score [3]	z-score [4]	composite z-score [5]	composite z-score [6]	composite z-score [7]	composite z-score [8]	composite z-score [9]	composite z-score [10]
OCc1ccc(C2=CC(c3cccs3)N(Cc3cccc(OC(F)(F)F)c3)CC2)cc1 (stereo not given)	0.916	-0.236	-0.0613	-1.18 (inactive)	-0.0615	-0.123	-0.0657	0.107	0.0824	1.18
COC(=O)[C@@]1(Cc2ccc(F)cc2)[C@H]2c3cc(C(=O)N(C)C)[nH]c3C[C@H]2CN1C(=O)c1ccccc1	0.878	0.588 [setting not given]	0.826 [setting not given]	-0.825 [setting not given] (inactive)	0.554	-0.275	-0.157	-0.589	-0.503	0.938
CCCc1cc2c(n1CCO)C(C)C1CN(C(=O)c3ccccc3)C(C)(C(=O)OC)C21 (stereo not given)	0.677	1.76	1.57	-1.08 (inactive)	0.0807	-0.181	-0.362	0.0815	-0.369	1.24
CCOC(=O)[C@H]1CC=C2C(=O)Oc3ccc(Br)cc3[C@@H]21	1.07	-0.0951	0.667	0.123 (inactive)	-0.79	0.254	-1.34	-1.51	-1.48	-1.85
CN1CCC(c2ccc(CO)cc2)=CC1c1cccs1 (stereo not given)	0.0161	-0.367	-0.17	-0.0418 (inactive)	-0.474	-0.323	0.0626	0.152	1.55	0.917
CN1CCc2nc(CO)c(CO)cc2C1	-0.0844	0.0703	-0.445	0.261 (inactive)	0.297	0.702	0.514	0.51	0.323	-0.0175
COc1cc2c(cc1O)C(C)N(C)CC2 (stereo not given)	-0.528	0.0766	0.34	0.844 (inactive)	-0.0182	-0.951	-0.855	-0.205	-0.227	0.953
COC(=O)C1(C)C=C2C(=C(C)C(=O)C2C)CN1 (stereo not given)	-0.656	0.859	0.944	0.522 (inactive)	-0.618	-0.623	-0.885	-0.729	-0.706	1.11
COc1cc2c(cc1O)C=[N+](C)CC2	0.136	0.148	-0.0058	0.131 (inactive)	0.668	-0.11	-0.414	0.137	-0.14	1.35
CCCC[C@@H]1C[C@H]1[C@@H](NP(=O)(c1ccccc1)c1ccccc1)c1ccc(Cl)cc1	-0.168	0.294	0.988	-3.54 (inactive)	-0.668	-0.924	-1.5	-1.57	-0.818	1.18
O=P(c1ccccc1)(c1ccccc1)N1CC2(CC2)CC(O)(c2ccccc2)C1 (stereo not given)	0.68	0.704	0.969	-3.24 (inactive)	0.11	-0.487	-0.48	-0.672	-0.673	0.72
CCCc1cc2c(n1Cc1cccc(Cl)c1)C(C)C1CN(C(=O)c3ccccc3)C(C)(C(=O)OC)C21 (stereo not given)	0.922	1.37	1.54	-3.44 (inactive)	0.368	0.146	-0.458	-0.0989	-1.61	1.24
CCCc1cc2c(n1Cc1ccc(C)cc1)C(C)C1CN(C(=O)c3ccccc3)C(C)(C(=O)OC)C21 (stereo not given)	-0.232	1.69	1.46	-3.92 (inactive)	1.15	0.0952	0.234	1.12	-0.0627	1.28
COC(=O)[C@H]1C(=O)c2ccccc2O[C@@](C(=O)OC)(c2ccccc2)[C@@H]1c1ccccc1	0.118	-0.246	-0.354	-0.959 (inactive)	0.232	-0.831	0.0442	-0.27	0.435	0.315
COC(=O)[C@@]1(Cc2ccccc2)[C@H]2c3cc(C(=O)N(C)C)n(C)c3C[C@H]2CN1C(=O)c1ccccc1	1.5	-0.0842	0.836	-0.806 (inactive)	0.358	-0.214	0.0444	-0.443	-0.631	1.09
CC1N(P(=O)(c2ccccc2)c2ccccc2)CC(O)(c2ccccc2)CC12CC2 (stereo not given)	0.639 and 0.752	-0.135 and 1	0.938 and 1.14	0.255 (inactive) and -4.15 (inactive)	-0.115 and 0.145	-0.0785 and -0.283	-0.678 and 0.158	-1.67 and -0.931	-0.657 and -0.814	0.388 and 1.1

Reference: PubChem BioAssay
